# Experimental data: PubChem BioAssay (EPA / NIEHS)
# Active and inactive are the calls of the source. Rule for the calls: active = hit-call score of the fitted dose curve at least 0.9, where 1 is the maximum; inconclusive = response in the unintended direction; inactive = score below 0.9.
# Molecular target: rat CYP2C11, Cyp2c11 (gene 29277) (UniProt P08683)
# Assay: NVS_ADME_rCYP2C11: NovaScreen (NVS) CYP450-related Enzyme Activity (ADME) Assay for rat CYP2C11 (AID 2283118)
# Description: NVS_ADME_rCYP2C11 is a biochemical, single-readout assay that uses extracted gene-proteins in a cell-free assay. Measurements were taken 0.33 hour after chemical dosing in a 96-well plate.NVS_ADME_rCYP2C11 is one of one assay component(s) measured or calculated from the NVS_ADME_rCYP2C11 assay. It is designed to make measurements of enzyme activity, a form of enzyme reporter, as detected with fluorescence intensity signals by Fluorescence technology.Data from the assay component NVS_ADME_rCYP2C11 was analyzed into 1 assay endpoint. This assay endpoint, NVS_ADME_rCYP2C11, was analyzed in the positive analysis fitting direction relative to Acetonitrile as the negative control and baseline of activity. Using a type of enzyme reporter, loss-of-signal activity can be used to understand changes in the enzymatic activity as they relate to the gene Cyp2c11. Furthermore, this assay endpoint can be referred to as a primary readout, because this assay has produced multiple assay endpoints where this one serves a enzymatic activity function. To generalize the intended target to other relatable targets, this assay endpoint is annotated to the cyp intended target family, where the subfamily is xenobiotic metabolism.
# Binding assays used specific radioligands (tritiated, iodinated) with non-radioactive competitive displacement ligands in agonist or antagonist protocols (as indicated) and various reference compounds and inhibitors to titrate specific binding to receptors and transporters. Most enzyme assays (CYPs, kinases, phosphatases, proteases, HDACs) used recombinant protein and specific substrates (fluorescence mostly, some colorimetric and radioactive) and inhibitors, followed by a biochemical separation of substrate and product. All assays for the biochemical HTS were initially run in duplicate at a single concentration (10 uM for CYP450 assays and 25 uM for all others). […] Each assay was run with positive and negative controls, and concurrent controls on every plate. The follow-up (secondary) screen tested active chemical-pairs in concentration series, as well as a few additional assays not tested in the primary screen, some selected negative inactives, and several cases re-run in the concentration series for confirmatory purposes.
# Chain of rat CYP2C11, Cyp2c11 (gene 29277) (P08683 whole entry, looked up): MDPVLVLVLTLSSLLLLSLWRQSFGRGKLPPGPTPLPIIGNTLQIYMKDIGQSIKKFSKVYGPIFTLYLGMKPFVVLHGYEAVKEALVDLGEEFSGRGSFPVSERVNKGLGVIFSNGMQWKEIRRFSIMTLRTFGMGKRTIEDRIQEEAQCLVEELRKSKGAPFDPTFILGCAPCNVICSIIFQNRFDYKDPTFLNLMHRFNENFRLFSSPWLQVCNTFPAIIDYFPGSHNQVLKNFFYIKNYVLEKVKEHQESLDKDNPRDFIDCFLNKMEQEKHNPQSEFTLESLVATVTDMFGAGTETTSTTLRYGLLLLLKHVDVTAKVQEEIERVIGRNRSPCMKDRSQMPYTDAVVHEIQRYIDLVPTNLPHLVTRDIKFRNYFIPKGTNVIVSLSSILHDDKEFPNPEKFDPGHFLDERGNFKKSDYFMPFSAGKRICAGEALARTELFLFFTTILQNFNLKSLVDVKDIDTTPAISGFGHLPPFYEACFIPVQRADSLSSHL
Compound,AC50,outcome
CCCOCC(=Nc1ccc(Cl)cc1C(F)(F)F)n1ccnc1,0.798 µM (active),–
C#CCC1=C(C)C(OC(=O)C2C(C=C(C)C)C2(C)C)CC1=O (stereo not drawn),–,inactive
CCOC(=O)CC(SP(=O)(OC)OC)C(=O)OCC (stereo not drawn),8.37 µM (active),–
CCOP(=S)(OCC)Oc1ccc([N+](=O)[O-])cc1,2.93 µM (active),–
CCOP(=O)(SC(C)CC)N1CCSC1=O (stereo not drawn),3.88 µM (active),–
CCOP(=S)(OCC)Oc1ccc2c(C)c(Cl)c(=O)oc2c1,1.2 µM (active),–
CC(C1CC1)C(O)(Cn1cncn1)c1ccc(Cl)cc1 (stereo not drawn),1.69 µM (active),–
C[Si](Cn1cncn1)(c1ccc(F)cc1)c1ccc(F)cc1,0.25 µM (active),–
CCOP(=O)(NC(C)C)Oc1ccc(SC)c(C)c1 (stereo not drawn),6.43 µM (active),–
CCCSP(=O)(OCC)Oc1ccc(Br)cc1Cl (stereo not drawn),0.226 µM (active),–
FC(F)C(F)(F)OCC(Cn1cncn1)c1ccc(Cl)cc1Cl (stereo not drawn),0.732 µM (active),–
C=C(C)[C@H]1Cc2c(ccc3c2O[C@@H]2COc4cc(OC)c(OC)cc4[C@@H]2C3=O)O1,5.05 µM (active),–
O=[N+]([O-])c1cc(C(F)(F)F)c(Cl)c([N+](=O)[O-])c1Nc1ncc(C(F)(F)F)cc1Cl,2.91 µM (active),–
